Source: PubChem BioAssay (NCI)
About 79,000 compounds went through this panel and 15% of them were active in at least one assay; those are over-represented in the sample as a whole. Values without a mark were called inactive. Activity calls are given as the source filed them. No stated cut-off is given here; in the data, active means growth inhibition above about 70%; inactive means the rest.

How the values were obtained:
[1] = NCI Yeast Anticancer Drug Screen. Data for the rad50 strain (AID 155);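 further: 0% = growth of vehicle-only cultures of the same strain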; settings: S. cerevisiae rad50 strain growth inhibition, hits give high values; at 50.0 µM unless noted
Procedure, shortened: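 A DNA repair-deficient yeast mutant serves as the test organism; compound-induced growth inhibition is calculated against vehicle-treated cells.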

[2] = NCI Yeast Anticancer Drug Screen. Data for the mec2-1 strain (AID 157); settings: S. cerevisiae mec2-1 strain, hits give high values; at 50.0 µM unless noted
Procedure, shortened: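 Using mec2-1 yeast: add compound, measure growth, express inhibition versus vehicle-treated cultures.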

[3] = NCI Yeast Anticancer Drug Screen. Data for the sgs1 mgt1 strain (AID 161);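 further: 0% = growth of cultures given vehicle only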; settings: S. cerevisiae sgs1 mgt1 strain, hits give high values; at 50.0 µM unless noted
Procedure, shortened: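 Compounds are added to genetically altered yeast, and growth is compared with cultures given vehicle alone to give percent inhibition.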

[4] = NCI Yeast Anticancer Drug Screen. Data for the cln2 rad14 strain (AID 165);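 further: 0% = growth equal to vehicle treated cultures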; settings: S. cerevisiae cln2 rad14 strain, hits give high values; at 50.0 µM unless noted
Procedure, shortened: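 Yeast strain cln2 rad14, bearing defects in cell cycle control and DNA repair, serves as the test system; values reflect growth inhibition compared with vehicle.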

[5] = NCI Yeast Anticancer Drug Screen. Data for the bub3 strain (AID 167); settings: S. cerevisiae bub3 mutant strain, hits give high values; at 50.0 µM unless noted
Procedure, shortened: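 Inhibition values come from growth of compound-treated mutant yeast normalised to vehicle-treated controls.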

[6] = NCI Yeast Anticancer Drug Screen. Data for the mlh1 rad18 strain (AID 175); settings: S. cerevisiae mlh1 rad18 strain growth inhibition, hits give high values; at 50.0 µM unless noted
Procedure, shortened: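 Steps: expose repair-defective yeast to compound; measure growth; express inhibition against vehicle-treated controls.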

Compound	growth inhibition [1]	growth inhibition [2]	growth inhibition [3]	growth inhibition [4]	growth inhibition [5]	growth inhibition [6]
CC(=O)ONC(C(=O)C(C)(C)C)C(=O)C(C)(C)C	-1.4%	-4.4%	-3.9%	24.7%	-2.7%	-4.8%
O=C(O)c1ccc(C(=O)NCCCN(CCCCN(CCCNC(=O)c2ccc(C(=O)O)c(O)c2O)C(=O)c2ccc(C(=O)O)c(O)c2O)C(=O)c2ccc(C(=O)O)c(O)c2O)c(O)c1O	11.2%	16.1%	20.3%	-31.3%	0.35%	24.9%
Cc1ccc(S(=O)(=O)C2CC(=O)N(c3ccc(F)c(Cl)c3)C2=O)cc1 (stereo unspecified)	-26.6%	4.55%	-7.6%	-19.2%	4.2%	-11.7%
Cc1cccc(NC(=O)c2ccc(Cl)cc2Cl)c1	9.1%	14.1%	6.8%	13.6%	21.3%	22.2%
Cn1c(=O)c2[nH]c(Nc3cccc(Cl)c3)nc2n(C)c1=O	-26.3%	8.75%	-18.8%	-13.2%	-1.85%	17.1%
Clc1nn2cnnc2c2ncccc12	2.8%	-0.45%	2.95%	-13.3%	15.2%	16.4%
O=CNc1nc[nH]c1-c1noc(=O)[nH]1	-2.75%	-9.5%	-3.5%	-23.9%	-10.8%	-6.8%
CC1Nc2ccccc2C1C (stereo unspecified)	-35.2%	-49%	-62.1%	7.05%	-59.6%	-12.5%
CN1NC(c2ccccc2)=C(C#N)C(=O)CC1c1ccccc1 (stereo unspecified)	6.8%	-2.5%	13.1%	-1.4%	8.95%	10.2%
CC(C)N1C(=O)c2cccc(Cl)c2C1=O (tested in a mixture with another compound)	10.8%	4.1%	37.3%	37.6%	-7.85%	1.4%
C[N+]1(CC(=O)c2ccc(Cl)cc2)CCOCC1	20.8%	7.45%	10.6%	-20.9%	6.6%	28.1%
CCn1c(=O)n(Cc2ccccc2)c(=O)c2ccccc21	19.6%	8.95%	24.8%	10.8%	-4.7%	30.3%
CN1C(=O)N(C)C2(O)c3ccccc3C(=O)C12O (stereo unspecified)	14.6%	2.9%	18.9%	15%	19.8%	38.9%
Fc1ccc(/C=C2/c3cc(Cl)ccc3-c3c(Cl)cc(Cl)cc32)cc1	44.6%	3.25%	15.7%	-5.1%	-3.5%	5.5%
CC(C)CC(C)COC(=O)c1c(Cl)c(Cl)c(Cl)c(Cl)c1C(=O)O (stereo unspecified)	66.6%	62.6%	77.9% (active)	63.4%	72.8% (active)	77.3% (active)
O=C1CC(c2ccccc2)N1c1ccccc1 (stereo unspecified)	-17.9%	-34%	-11.3%	-20.6%	-10.9%	-22.8%
Clc1nc(NCCc2ccccc2)c2ncn(-c3ccccc3)c2n1	52.9%	47.2%	34.1%	12.9%	68.2%	42.8%
Cc1ccc(C)c(N=Nc2c(C)nc(N)nc2C)c1	1.8%	-10.2%	-9.45%	-34.2%	-22.1%	-3.05%
Oc1cccnc1Cl	12.9%	-13.7%	17.4%	9.2%	13.7%	2.5%
COC(=O)[C@]1(c2ccc(N(C)C)cc2OC)C[C@@H]2CCCN(CCc3c1[nH]c1ccccc31)C2	-5.8%	-4.35%	-11.5%	18.4%	-0.65%	21.6%
COC(=O)c1cc(OCC#CC#CCOc2ccc(O)c(C(=O)OC)c2)ccc1O	3%	-5.8%	9.65%	-1.2%	-4.15%	14.1%

Compound	growth inhibition [1]	growth inhibition [2]	growth inhibition [3]	growth inhibition [4]	growth inhibition [5]	growth inhibition [6]
OC1COC(CCl)OC1C1OC(CCl)OCC1O (stereo unspecified)	10.2%	23.6%	17.9%	6.3%	19.4%	25.9%
ClC1CCC[N-]C1.ClC1CCC[N-]C1.[Cl][Pt+2][Cl] (stereo unspecified)	-7.1%	4.95%	-9.7%	-28.6%	-3.6%	-3.55%
CCc1ccc2c(-c3ccccc3)c3c(-c4ccccc4)c4ccccc4c(-c4ccccc4)c3c(-c3ccccc3)c2c1	16.6%	7.3%	-5.8%	-28.4%	-8.15%	23.4%
CCCCOC(=O)COc1c(Cl)ccc(Cl)c1Cl	6.95%	-0.75%	7%	-3.5%	11.3%	6.7%
O=c1ccc2ccccc2cc1	14.3%	-18.6%	20.8%	-39.9%	8.15%	8.4%
COc1cccc2c1C(=O)c1c(O)c3c(c(O)c1C2=O)CC1(O)CC3OC1(C)OC (stereo unspecified)	1.2%	9.1%	-19.2%	24.2%	-1.35%	2.65%
O=C(NC(NC(=O)c1ccccc1)c1ccccc1)c1ccccc1	2.1%	-9.2%	1.25%	-55.2%	8.55%	-0.9%
NC(CC(=O)c1ccccc1NC=O)C(=O)O (stereo unspecified)	8.85%	-1.4%	-9.95%	-48.6%	-0.95%	3.25%
O=C(O)Cc1ccc(O)cc1	6.25%	-25.6%	8.6%	8.45%	-11.7%	1.75%
CO[C@H]1C[C@H](n2cc(C)c(=O)[nH]c2=O)O[C@@H]1CO	-6.55%	-9.75%	-39.9%	-10.7%	-9.3%	-25.8%
C=C(C)C1CCC2(C)C1CCC1(C)C2CCC2C3(C)C4OC(OC4=O)C(C)(C)C3CCC21C (stereo unspecified)	-0.8%	-20%	11.8%	0.1%	17.6%	-53%
Cc1cccc(C)c1NC(=O)Nc1ccccc1C(N)=O	4.85%	22.8%	35.5%	-6.75%	17.1%	-17.4%
COc1ccc(NC(=O)Nc2ccc(F)cc2)c(OC)c1	16.1%	4.9%	10.9%	13.9%	24.2%	7.45%
O=C1CCCC/C1=C/C=C/c1ccccc1	10.1%	21.8%	23.1%	-33.5%	-29.9%	6.75%
CN1CCCC1CCN (stereo unspecified)	0.15%	-10.8%	-13.8%	-1%	3.9%	6.15%
C=C1C(=O)OC2CC(C)C(/C=C/C(C)=O)=CCC12 (stereo unspecified)	-7.45%	-7.6%	-19.9%	-12.5%	-43%	-99.8%
CC(=O)N1C(=O)C2(c3ccccc31)c1cccc3c1C(=C1C(=O)OC(=O)C12)C(=O)N3C(C)=O (stereo unspecified)	64.5%	22.4%	52.3%	9.55%	8.85%	48.1%
OC12c3ccccc3C1CCCCCCCCCC21OCCCO1 (stereo unspecified)	-2.65%	-19.8%	-42.6%	6.4%	-30.4%	-23.6%
Cc1nc2[nH]ncc2c(=O)n1-c1ccccc1Cl	6%	-4.1%	5.95%	5.35%	3.75%	9%
O=C(/C=C/c1ccc(OCC(=O)N2CCN(c3ccccc3)CC2)cc1)c1ccccc1	13%	16%	35.6%	-5.95%	16.7%	10.7%
